Common to all, as to conditions: mRNA level, 48 h; actives raise or lower the signal
Read-out in one assay: Caspase-3 (Homo sapiens) (UniProt P42574)
Description: LTEA_HepaRG_CASP3: Life Technologies and Expression Analysis (LTEA) Assay for cysteine-aspartic acid protease (CASP3) using HepaRG (AID 2283477). In short, it runs like this:
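HepaRG, 48 h exposure, 8 conc. (top 100 uM, half-log steps, duplicate), 0.5% DMSO vehicle; qRT-PCR of CASP3 transcript, housekeeping-normalised (ACTB/GAPDH/POLR2A); bidirectional curve fit vs DMSO baseline.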

Read-out in assay [1]: Cytochrome P450 (CYP1A2), CYP1A2 (gene 1544)
Description: LTEA_HepaRG_CYP1A2: Life Technologies and Expression Analysis (LTEA) Assay for Cytochrome P450 (CYP1A2) using HepaRG (AID 2283479). In outline: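 HepaRG, 48 h exposure, top 100 uM, half-log 8-pt, 0.5% DMSO vehicle, duplicates. Readout: TaqMan qRT-PCR of CYP1A2 mRNA, housekeeping-normalized (ACTB/GAPDH/POLR2A). Gain/loss fit relative to DMSO baseline.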

Read-out in assay [2]: cysteine-aspartic acid protease (CASP8), CASP8 (gene 841)
Briefly: LTEA_HepaRG_CASP8: Life Technologies and Expression Analysis (LTEA) Assay for cysteine-aspartic acid protease (CASP8) using HepaRG (AID 2283480). In short, it runs like this: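 Differentiated human HepaRG cells, plated 48 h then switched to serum-free induction medium, were exposed in duplicate for 48 h to 8 half-log concentrations up to 100 uM in 0.5% DMSO. CASP8 mRNA was quantified by qRT-PCR, normalized to ACTB/GAPDH/POLR2A.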

Read-out in assay [3]: Cytochrome P450 (CYP2B6), CYP2B6 (gene 1555)
Description: LTEA_HepaRG_CYP2B6: Life Technologies and Expression Analysis (LTEA) Assay for Cytochrome P450 (CYP2B6) using HepaRG (AID 2283481). In short, it runs like this: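 Read-out is CYP2B6 mRNA by TaqMan qRT-PCR, normalized to three housekeeping genes and fitted bidirectionally against 0.5% DMSO baseline. Human HepaRG cells received test chemicals for 48 h, top concentration 100 uM, half-log dilutions.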

Read-out in assay [4]: Cytochrome P450 2C19 (Homo sapiens) (UniProt P33261)
Description: LTEA_HepaRG_CYP2C19: Life Technologies and Expression Analysis (LTEA) Assay for CYP2C19 using HepaRG (AID 2283482). In short, it runs like this: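 HepaRG, 48 h chemical exposure, 8-pt half-log series from 100 uM in 0.5% DMSO, duplicates. Readout: CYP2C19 mRNA by TaqMan qRT-PCR, housekeeping-normalized. Bidirectional fit vs DMSO baseline; phenobarbital 1mM as induction control.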

Read-out in a further assay: CYP2C8 (gene 1558)
Description: LTEA_HepaRG_CYP2C8: Life Technologies and Expression Analysis (LTEA) Assay for CYP2C8 using HepaRG (AID 2283483). In short, it runs like this: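 Differentiated human HepaRG cells were exposed for 48 h in serum-free induction medium to eight half-log concentrations up to 100 uM in 0.5% DMSO, in duplicate. CYP2C8 mRNA was measured by TaqMan qRT-PCR, normalized to ACTB, GAPDH and POLR2A, and fitted bidirectionally against DMSO.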

Read-out in another assay: CYP2C9 (gene 1559)
Description: LTEA_HepaRG_CYP2C9: Life Technologies and Expression Analysis (LTEA) Assay for CYP2C9 using HepaRG (AID 2283484). In outline:
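Differentiated human HepaRG cells were exposed 48 h in serum-free induction medium to eight half-log concentrations up to 100 uM in 0.5% DMSO. CYP2C9 mRNA was measured by qRT-PCR, normalized to ACTB, GAPDH and POLR2A, and fitted bidirectionally against DMSO.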

Read-out in the next assay: CYP2E1 (gene 1571)
Briefly: LTEA_HepaRG_CYP2E1: Life Technologies and Expression Analysis (LTEA) Assay for CYP2E1 using HepaRG (AID 2283485). In short, it runs like this:
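HepaRG cells in serum-free induction medium exposed 48 h to test chemicals, 8 half-log concentrations up to 100 uM in 0.5% DMSO, duplicate. CYP2E1 mRNA by qRT-PCR, normalized to ACTB, GAPDH, POLR2A; bidirectional fit versus DMSO.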

Read-out in a further assay: CYP4A11 (gene 1579)
Briefly: LTEA_HepaRG_CYP4A11: Life Technologies and Expression Analysis (LTEA) Assay for CYP4A11 using HepaRG (AID 2283486). In short, it runs like this: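 CYP4A11 transcript levels were quantified by TaqMan qRT-PCR after HepaRG human liver cells were treated for 48 hours with test chemicals (top 100 uM, half-log dilutions, 0.5% DMSO). Gain or loss of signal was fitted relative to DMSO.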

Read-out in assay [5]: Cytochrome P450 3A4 (Homo sapiens) (UniProt P08684)
Description: LTEA_HepaRG_CYP3A4: Life Technologies and Expression Analysis (LTEA) Assay for CYP3A4 using HepaRG (AID 2283487). In outline: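 CYP3A4 transcript measured by TaqMan qRT-PCR and normalized to three housekeeping genes after 48 h chemical exposure of human HepaRG cells. Top concentration 100 uM, half-log steps, 0.5% DMSO vehicle; gain or loss fitted against DMSO baseline.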

Read-out in assay [6]: DNA damage-inducible transcript 3 (DDIT3), DDIT3 (gene 1649)
Description: LTEA_HepaRG_DDIT3: Life Technologies and Expression Analysis (LTEA) Assay for DNA damage-inducible transcript 3 (DDIT3) using HepaRG (AID 2283488). In short, it runs like this:
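Differentiated human HepaRG cells in serum-free induction medium were exposed in duplicate for 48 h to 8 concentrations (top 100 uM, half-log steps, 0.5% DMSO). DDIT3 mRNA measured by TaqMan qRT-PCR, normalized to ACTB/GAPDH/POLR2A; bidirectional fit versus DMSO.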

Read-out in assay [7]: Pro-epidermal growth factor (Homo sapiens) (UniProt P01133)
Briefly: LTEA_HepaRG_EGF: Life Technologies and Expression Analysis (LTEA) Assay for Epidermal growth factor (EGF) using HepaRG (AID 2283489). In outline: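 qRT-PCR readout of EGF transcript after 48 h chemical exposure of HepaRG cells; eight concentrations from 100 uM down in half-log steps, duplicate wells, 0.5% DMSO vehicle. Bidirectional curve fitting against DMSO baseline.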

Read-out in assay [8]: Early growth response protein 1 (EGR1) transcription factor, EGR1 (gene 1958)
Briefly: LTEA_HepaRG_EGR1: Life Technologies and Expression Analysis (LTEA) Assay for Early growth response protein 1 (EGR1) transcription factor using HepaRG (AID 2283490). In short, it runs like this:
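Differentiated human HepaRG cells in serum-free induction medium were exposed in duplicate for 48 h to eight concentrations (top 100 uM, half-log steps) in 0.5% DMSO. EGR1 mRNA was quantified by qRT-PCR, normalized to ACTB, GAPDH and POLR2A, and fitted bidirectionally versus DMSO.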

Read-out in assay [9]: Cytochrome P450 3A7 (Homo sapiens) (UniProt P24462)
Briefly: LTEA_HepaRG_CYP3A7: Life Technologies and Expression Analysis (LTEA) Assay for CYP3A7 using HepaRG (AID 2283492). In short, it runs like this: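 CYP3A7 transcript levels were read by TaqMan qRT-PCR on Fluidigm arrays after 48 h chemical exposure of human HepaRG cells, with housekeeping-gene normalisation. Eight half-log concentrations up to 100 uM in 0.5% DMSO were tested in duplicate.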

Read-out in a further assay: CYP3A5 (gene 1577)
Briefly: LTEA_HepaRG_CYP3A5: Life Technologies and Expression Analysis (LTEA) Assay for CYP3A5 using HepaRG (AID 2283493). In short, it runs like this:
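Differentiated HepaRG cells in serum-free induction medium were dosed 48 h with test chemicals (8-point half-log series, top 100 uM, 0.5% DMSO, duplicate). CYP3A5 mRNA measured by qRT-PCR, normalized to ACTB, GAPDH, POLR2A; bidirectional fit versus DMSO.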

Read-out in assay [10]: Fatty Acid-Binding Protein 1 (FABP1), FABP1 (gene 2168)
Description: LTEA_HepaRG_FABP1: Life Technologies and Expression Analysis (LTEA) Assay for Fatty Acid-Binding Protein 1 (FABP1) using HepaRG (AID 2283494). In short, it runs like this: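 Differentiated human HepaRG cells were exposed in duplicate for 48 h in serum-free induction medium to 8-point half-log concentration series topping at 100 uM in 0.5% DMSO. FABP1 mRNA measured by TaqMan qRT-PCR, normalized to ACTB/GAPDH/POLR2A; bidirectional fit versus DMSO.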

Read-out in assay [11]: Cytochrome P450 4A22 (Homo sapiens) (UniProt Q5TCH4)
Briefly: LTEA_HepaRG_CYP4A22: Life Technologies and Expression Analysis (LTEA) Assay for Cytochrome P450 4A22 (CYP4A22) using HepaRG (AID 2283495). In outline:
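HepaRG, 48 h post-plating -> serum-free induction medium; dosed 48 h, duplicate, 8 conc. (100 uM top, half-log), 0.5% DMSO. Readout: CYP4A22 mRNA by qRT-PCR, ACTB/GAPDH/POLR2A normalization; gain/loss fit relative to DMSO.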

Read-out in assay [12]: Cytochrome P450 7A1 (Homo sapiens) (UniProt P22680)
Description: LTEA_HepaRG_CYP7A1: Life Technologies and Expression Analysis (LTEA) Assay for Cytochrome P450 7A1 (CYP7A1) using HepaRG (AID 2283496). In short, it runs like this:
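Gene expression endpoint in human HepaRG liver cells treated for 48 h with test chemicals (up to 100 uM, 0.5% DMSO). Values come from bidirectional concentration-response fitting versus DMSO.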

The source made the active and inactive calls. The calls were made as follows: active = hit-call score of the fitted dose curve at least 0.9, where 1 is the maximum; inactive = score below 0.9.

Sequence of Cytochrome P450 3A4 (Homo sapiens) (P08684 whole entry, looked up): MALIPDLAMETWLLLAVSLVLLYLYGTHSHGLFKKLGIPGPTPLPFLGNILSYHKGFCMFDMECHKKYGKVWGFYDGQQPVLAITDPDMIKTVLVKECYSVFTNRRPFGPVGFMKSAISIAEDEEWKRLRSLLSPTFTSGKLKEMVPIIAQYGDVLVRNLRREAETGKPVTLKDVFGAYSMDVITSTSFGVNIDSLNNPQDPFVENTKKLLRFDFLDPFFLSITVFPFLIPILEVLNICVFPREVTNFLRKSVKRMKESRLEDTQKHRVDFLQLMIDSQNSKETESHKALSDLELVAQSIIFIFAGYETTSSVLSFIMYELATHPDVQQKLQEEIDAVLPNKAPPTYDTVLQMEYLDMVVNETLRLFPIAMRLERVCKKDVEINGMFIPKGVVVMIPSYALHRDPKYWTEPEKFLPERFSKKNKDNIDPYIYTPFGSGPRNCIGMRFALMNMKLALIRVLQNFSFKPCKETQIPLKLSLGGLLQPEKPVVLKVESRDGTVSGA
Sequence of Cytochrome P450 2C19 (Homo sapiens) (P33261 whole entry, looked up): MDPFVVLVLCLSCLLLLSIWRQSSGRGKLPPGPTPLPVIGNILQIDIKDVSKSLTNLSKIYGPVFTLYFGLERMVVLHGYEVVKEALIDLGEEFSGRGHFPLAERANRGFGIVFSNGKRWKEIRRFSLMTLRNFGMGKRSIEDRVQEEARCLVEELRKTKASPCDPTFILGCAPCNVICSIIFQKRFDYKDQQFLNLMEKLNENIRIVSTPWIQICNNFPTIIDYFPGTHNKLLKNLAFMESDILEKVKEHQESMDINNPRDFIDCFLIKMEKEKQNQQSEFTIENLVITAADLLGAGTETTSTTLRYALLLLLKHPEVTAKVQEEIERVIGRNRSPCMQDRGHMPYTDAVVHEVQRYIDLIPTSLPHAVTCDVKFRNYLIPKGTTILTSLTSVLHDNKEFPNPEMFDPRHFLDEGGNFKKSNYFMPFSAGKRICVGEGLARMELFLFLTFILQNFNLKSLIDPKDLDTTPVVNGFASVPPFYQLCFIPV
Sequence of Caspase-3 (Homo sapiens) (P42574 whole entry, looked up): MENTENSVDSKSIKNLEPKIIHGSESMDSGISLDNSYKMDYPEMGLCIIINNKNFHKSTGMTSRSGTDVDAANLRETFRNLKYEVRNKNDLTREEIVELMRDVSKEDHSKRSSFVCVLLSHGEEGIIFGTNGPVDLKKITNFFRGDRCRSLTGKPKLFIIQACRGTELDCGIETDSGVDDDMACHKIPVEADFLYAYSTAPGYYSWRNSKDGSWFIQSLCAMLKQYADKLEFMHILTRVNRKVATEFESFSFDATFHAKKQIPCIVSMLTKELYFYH
Sequence of Cytochrome P450 3A7 (Homo sapiens) (P24462 whole entry, looked up): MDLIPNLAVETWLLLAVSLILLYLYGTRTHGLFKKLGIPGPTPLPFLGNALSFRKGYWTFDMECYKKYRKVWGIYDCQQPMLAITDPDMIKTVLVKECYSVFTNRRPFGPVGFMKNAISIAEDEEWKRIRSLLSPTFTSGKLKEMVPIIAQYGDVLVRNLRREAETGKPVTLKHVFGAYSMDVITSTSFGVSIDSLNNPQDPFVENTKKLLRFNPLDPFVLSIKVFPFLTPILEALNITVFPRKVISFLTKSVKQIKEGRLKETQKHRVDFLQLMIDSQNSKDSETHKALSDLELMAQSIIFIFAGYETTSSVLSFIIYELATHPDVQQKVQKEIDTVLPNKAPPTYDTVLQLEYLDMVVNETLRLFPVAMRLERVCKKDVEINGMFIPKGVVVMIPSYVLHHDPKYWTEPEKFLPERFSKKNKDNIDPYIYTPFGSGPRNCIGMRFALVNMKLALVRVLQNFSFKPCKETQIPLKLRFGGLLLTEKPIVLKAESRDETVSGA

As a reminder, the AC50 is the concentration giving half of the maximal activity seen. Consider `COc1ccc(C)cc1N`, for which the outcome (in the assay with Caspase-3 (Homo sapiens); in assay [1]; in assay [2]; in assay [4]; with CYP2C8 (gene 1558); with CYP2C9 (gene 1559)) was inactive. For the same molecule, the molecule was classed as inactive (in the assay with CYP2E1 (gene 1571); in the assay with CYP4A11 (gene 1579); in assay [5]; in assay [6]; in assay [7]; in [8]). The outcome (in assay [9]; with CYP3A5 (gene 1577); in assay [10]; in assay [11]; in assay [12]) was inactive. Also, the AC50 in [3] was 25.6 µM (active).
For the molecule `CC(=O)C(C)=CC1C(C)=CCCC1(C)C` (stereo not given), the result (with Caspase-3 (Homo sapiens); in assay [1]; in assay [2]; in assay [3]; in assay [4]; in the assay with CYP2C8 (gene 1558)) was inactive. The result (with CYP2C9 (gene 1559); with CYP2E1 (gene 1571); with CYP4A11 (gene 1579); in assay [5]; in assay [6]; in assay [7]) was inactive. Moreover, the molecule was called inactive (in [8]; in [9]; in the assay with CYP3A5 (gene 1577); in assay [10]; in assay [11]; in [12]).
Take `C[C@]12C=CC(=O)C=C1CC[C@@H]1[C@@H]2C(=O)C[C@@]2(C)[C@H]1CC[C@]2(O)C(=O)CO`: the result (with Caspase-3 (Homo sapiens); in [2]; in [6]; in assay [7]; in assay [8]; in [10]) was inactive.
Regarding `CCCCCCCCCCCCCCCC`, the outcome (with Caspase-3 (Homo sapiens); in assay [2]; in assay [3]; in assay [4]; with CYP2C8 (gene 1558); with CYP2C9 (gene 1559)) was inactive. The outcome (with CYP2E1 (gene 1571); with CYP4A11 (gene 1579); in [5]; in [6]; in [7]; in [8]) was inactive. The result (in assay [9]; in the assay with CYP3A5 (gene 1577); in assay [10]; in assay [11]; in assay [12]) was inactive. In assay [1], the AC50 is 50 µM (active).

The record behind these values is PubChem BioAssay (EPA / NIEHS).
